Bioassay records as filed in PubChem.
Only some compounds are listed: those with a hit (about 10% of all), similar ones and a draw of the others.
KB-3-1 cytotox – kills parental KB-3-1 adenocarcinoma cells. KB-3-1 viability, CellTiter-Glo ATP luminescence, 72 h. Potency, µM (doses to about 46.1 µM), hits mostly cytotoxic. actives 1.4% (n = 400,000). AID 1347075; further: on the % scale 0 is the no-effect control and ±100 the full control effect; nearly all actives have a fitted effect of over 60% in size
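Using CellTiter-Glo luminescence, growth of non-resistant KB-3-1 adenocarcinoma cells is assessed 72 h after pin-tool compound addition at 37 °C. Normalized responses across the concentration series yield fitted curves.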
Gal4-VP16 FLuc – counter-screen for ROR gamma inhibitors: Gal4-VP16 reporter. Drosophila S2 Gal4-VP16 UAS-luciferase, luminescence, 20 h. Potency, µM (series often up to 53.6 µM), without a hit: top-dose activity, negative = inhibition, actives largely listed as inhibitors. actives 3.5% (n = 310,000). AID 2546;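 further: Gal4-VP16 expression switched on by copper sulfate through the metallothionein promoter; on the % scale 0 is the no-effect control and ±100 the full control effect; nearly all actives have a fitted effect of over 50% in size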
SW480 rereplic – DNA re-replication induction in SW480 cells. SW480 DNA re-replication, Hoechst DNA content imaging, 48 h. Potency, µM (series often up to 46.1 µM), without a hit: top-dose re-replication activation, most hits filed as activators. actives 1.8% (n = 340,000). AID 624297; further: % of control where 0% means no effect; nearly all actives have a fitted effect of over 55% in size
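Image-based read-out: total Hoechst fluorescence of nuclei (405 nm excitation, 500-530 nm emission), with hits raising the fraction of high-intensity nuclei. SW480 colon cells incubated 48 hr with compounds at 37 C.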
KB-V1 cytotox – KB-V1 MDR subline cytotoxicity; KB-V1 MDR cells viability, CellTiter-Glo, 72 h; Potency, µM (top dose mostly 46.1 µM), usual class: cytotoxic; actives 3.4% (n = 400,000); AID 1347076; further: on the % scale 0 is the no-effect control and ±100 the full control effect; nearly all actives have a fitted effect of over 60% in size
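KB-V1, DMEM (no phenol red) + 10% FBS; cpd pin-transferred, titration series; 72 h, 37 degrees C; CellTiter-Glo, luminescence. Data normalized, curve-fit.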
MCF10A rereplic – DNA re-replication induction in MCF 10a cells; MCF 10A DNA re-replication, Hoechst nuclear intensity, 48 h; Potency, µM (series often up to 46.1 µM), for the others: top-dose activity, positive = re-replication, usual class: activators; actives 2.9% (n = 350,000); AID 624296; further: % of control where 0% means no effect; nearly all actives have a fitted effect of over 50% in size
RORg inh – ROR gamma (mouse) transcription inhibition; P51450; Drosophila S2 Gal4-RORgamma UAS-luciferase reporter, 20 h; Potency, µM (highest dose often 53.6 µM), for inactives: at the top dose activity change, negative = inhibition, actives largely listed as inhibitors; actives 5.4% (n = 310,000); AID 2551; further: on the % scale 0 is the no-effect control and ±100 the full control effect; nearly all actives have a fitted effect of over 60% in size
Target sequence (P51450 whole entry, looked up, the tested form may be a part): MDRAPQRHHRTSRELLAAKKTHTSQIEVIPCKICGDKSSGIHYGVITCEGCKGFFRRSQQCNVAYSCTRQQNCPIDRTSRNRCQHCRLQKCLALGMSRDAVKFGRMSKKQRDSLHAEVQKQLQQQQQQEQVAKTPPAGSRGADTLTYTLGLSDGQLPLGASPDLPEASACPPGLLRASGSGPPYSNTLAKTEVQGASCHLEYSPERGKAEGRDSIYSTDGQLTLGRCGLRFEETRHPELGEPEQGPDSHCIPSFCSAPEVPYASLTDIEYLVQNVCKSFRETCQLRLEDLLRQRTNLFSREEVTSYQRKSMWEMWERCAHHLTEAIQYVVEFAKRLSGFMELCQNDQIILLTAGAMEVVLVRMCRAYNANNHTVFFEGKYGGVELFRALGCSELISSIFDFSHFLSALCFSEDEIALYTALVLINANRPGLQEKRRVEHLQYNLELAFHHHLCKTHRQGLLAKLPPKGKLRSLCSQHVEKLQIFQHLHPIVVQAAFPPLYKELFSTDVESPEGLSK
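Luminescence from a UAS-regulated Photinus luciferase reporter in stably transfected Drosophila Schneider cells is measured; decreased signal marks ROR gamma inhibition. Fusion expression is induced by 700 uM copper sulfate for 20 hr.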
* marks the source's active call; other numbers are inactive results; i = inactive; ? = inconclusive; . = no result given; [ ] = dose if it differs, or a comment. The call rests on the fitted dose curve; in most records, active means well fitted curve in the direction sought with a large enough effect; inconclusive means small, poorly fitted or top-dose-only effect, or another doubt; inactive means no such curve, though single readings can be large; an effect the other way counts as inactive or inconclusive. Potency means the concentration at half of the fitted maximal effect.

SMILES	KB-3-1 cytotox	Gal4-VP16 FLuc	SW480 rereplic	KB-V1 cytotox	MCF10A rereplic	RORg inh
Cc1ccc(S(=O)(=O)c2c(CO)c(-c3ccccc3)nn2C)cc1	?	-6%	?	15µM*	-1%	45%
Cc1c(O)ccc2c(CC(=O)N[C@@H](Cc3ccccc3)C(=O)O)cc(=O)oc12	i	1%	?	i	23µM*	-7%
CCOC(=O)c1sc(NC(=O)C2CC(=O)N(c3ccc(C)cc3)C2)nc1C (configuration not stated)	i	11%	4%	i	20%	-16%
O=C(NCc1cccnc1)c1ccc(NC(=O)c2ccc([N+](=O)[O-])cc2)cc1	i	-6%	-7%	i	14%	4%
CC(=O)Nc1ncc([N+](=O)[O-])s1	.	-14%	2%	.	-4%	-1%
c1ccc(-c2nc(NCc3cccnc3)c3ccccc3n2)cc1	i	-10%	3%	i	28%	9%
CCOc1cc(/C=N/NC(=O)c2ccc(=O)n(C)c2)ccc1O	i	-15%	-4%	i	0%	-16%
CC(/C=C/c1ccccc1)=N/NC(=O)c1nc2nc(C)cc(C)n2n1	i	-3%	?	i	28%	?
O=C(N/N=C/c1cc([N+](=O)[O-])ccc1O)C12CC3CC(CC(C3)C1)C2	?	0.71µM*	?	i	7.3µM*	?
O=C(OCn1ncc(Cl)c(Cl)c1=O)c1ccc(C(F)(F)F)cc1	7.3µM*	7.1µM*	6.5µM*	6.5µM*	6.5µM*	?
CCc1nc2c(OCc3ccc(F)c(F)c3)cccn2c1N(C)C(=O)c1cccs1	i	.	.	i	.	.
O=C1CCN(Cl)C(=O)N1Cl	i	.	.	i	.	.
CN(C)c1ccc(/C=N/NC(=O)COc2ccccc2)cc1	i	-2%	0%	?	1%	-1%
CNC[C@H](O)[C@H](O)[C@H](O)[C@H](O)CO	.	3%[17 µM]	.	.	.	1%[16.9 µM]
Cc1ccccc1C(=O)NCC(c1cccnc1)N1CCc2ccccc21 (configuration not stated)	i	.	.	i	.	.
CCN(CC)CCN(C(=O)c1ccc2c(c1)CCCC2)c1nc2ccc(F)cc2s1	i	-7%	-7%	i	8%	-10%
O=c1c2ccccc2nc(/C=C/c2ccccc2)n1CCCO	i	-15%	?	?	3%	-1%
S=C(NCc1ccc(Cl)cc1)NN1CCOCC1	i	?	0%	i	-1%	10µM*
O=C(CC12CC3CC(CC(C3)C1)C2)NC(=S)N1CCCCC1	i	3.5µM*	-1%	?	4%	4.5µM*
O=C(COc1ccccc1Cl)OCc1cc(=O)n2nc(C3CCCCC3)sc2n1	i	.	.	i	.	.
COc1ccc2[nH]cc(CCNc3nc(-c4cccnc4)nc4ccccc34)c2c1	.	-6%	.	.	.	21%
Cc1ccc(C(=O)N/N=C\c2ccc(-c3ccc(Cl)cc3)o2)cn1	?	10µM*	5%	?	?	2.5µM*
Cn1c(=O)c2sccc2n2c(CCC(=O)Nc3ccc(F)cc3)nnc12	i	.	.	i	.	.
CC(O)CNc1nc2c(c(=O)n(C)c(=O)n2C)n1Cc1cccc(Br)c1 (configuration not stated)	?	0%	-1%	15µM*	?	33%
COc1ccc(-c2cccc(NS(=O)(=O)c3ccc(NC(C)=O)cc3)c2)nn1	?	.	.	i	.	.
SMILES	KB-3-1 cytotox	Gal4-VP16 FLuc	SW480 rereplic	KB-V1 cytotox	MCF10A rereplic	RORg inh
NCCNc1ccc(C(=O)N2c3ccccc3Sc3ccccc32)cc1[N+](=O)[O-]	?	-28%	?	21µM*	?	?
CC(C)CNc1nc2c(c(=O)n(C)c(=O)n2C)n1Cc1cccc(Br)c1	i	-20%	-1%	i	-16%	-27%
Oc1ccc(CN2CCc3ccccc3C2)c2cccnc12	4.6µM*	?	?	?	2.3µM*	1µM*
Nc1ccc2cc3[nH]c4cc(N)ccc4c3nc2c1	?	.	3.3µM*	i	18µM*	.
CCC(Sc1nnnn1-c1ccccc1)C(=O)NC(C)c1ccccc1 (configuration not stated)	i	-2%	-2%	5.8µM*	-5%	7%
CS(=O)(=O)N1CCc2cc(S(=O)(=O)N3CCN(Cc4ccc5c(c4)OCO5)CC3)ccc21	i	-7%	5%	21µM*	17%	?
Cc1ccc(C(=O)c2oc3ccccc3c2NC(=O)c2cc(-c3ccccc3O)n[nH]2)cc1	i	?	18µM*	i	9.2µM*	-37%
N#Cc1c(NC(=O)CSc2ncccn2)oc(-c2ccccc2)c1-c1ccccc1	i	.	-9%	?	18%	.
COc1ccc(CN(C(=O)CSc2nnc(-c3ccccc3C)o2)c2ccc(F)cc2)cc1	i	14%	?	i	14%	31%
O=C(NC1=NCCS1)c1ccccc1Br	i	.	12%	i	?	.
COc1ccc(-c2nc3ccc(Cl)cn3c2NC2CCCCC2)cc1SC1CCCCC1	?	.	-1%	i	16µM*	.
CCOC(=O)c1cccc(NC(=O)c2cnc3sc(N4CCOCC4)nn3c2=O)c1	i	.	.	i	.	.
COc1ccc(NC(=S)NNC(=O)COc2ccc(Cl)cc2Cl)cc1	i	-7%	-7%	i	-1%	?
COc1ccc(N2CC(C(=O)Nc3cc(C(F)(F)F)ccc3N3CCCC3)CC2=O)c(OC)c1 (configuration not stated)	?	.	184%	?	?	.
Cc1ccc(NC(=S)NNC(=S)Nc2cccc(C(F)(F)F)c2)cc1	i	-6%	16%	i	9%	-1%
CCN(CC)c1nc(Nc2ccccc2)nc(Oc2ccc(=O)n(C)n2)n1	?	-8%	-9%	6.5µM*	?	3%
CCOC(=O)c1oc2ccc(CNC3CCCCC3)c(Cl)c2c1C	i	-4%	?	i	16µM*	-6%
